From PubChem BioAssay (Tox21)
“And” between values parts separate entries of the source, which are not always exact repeats. Identical values can stand only once. Inconclusive results are not listed. Some structures have more than one record in an assay (separate samples or runs), and their calls can disagree. The source made the active and inactive calls. Calls follow the shape of the dose curve; as a rule, active = well fitted curve in the direction sought with a large enough effect in the repeat runs; inconclusive = weak or mixed curves; inactive = no such curve, though single readings can be large; an effect the other way counts as inactive or inconclusive.

What was measured:
[1] = qHTS RealTime-Glo MT Cell Viability Assay in HepG2 cells - 8 hour (AID 1224873); also: nearly all actives have a fitted effect of over 55% in size; also: potency is read from the fitted curve at half-maximal effect
In short: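 Real-time viability: cells seeded at 600 per well together with NanoLuc and cell-permeant prosubstrate, compounds added after 5 h incubation. Luminescence tracked at 0, 8, 16, 24, 32 and 40 h of exposure.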

[2] = qHTS RealTime-Glo MT Cell Viability Assay in HEK293 cells - 40 hour (AID 1224874); details: RealTime-Glo luminescence; max response: stronger effect = lower value; also: nearly all actives have a fitted effect of over 50% in size; also: potency is read from the fitted curve at half-maximal effect
In short: (§1)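 Measured as luminescence from the same continuously cultured HEK293 wells at successive time points (0, 8, 16, 24, 32, 40 h) after compound addition. Reagent present from seeding; dosing at 5 h; incubation 37 C.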

[3] = A CellTox Green Cytotoxicity Assay to monitor cytotoxicity in HepG2 cells - 16 hour (AID 1224876); also: nearly all actives have a fitted effect of over 45% in size; also: potency is read from the fitted curve at half-maximal effect
In short: (§2)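 Fluorescent DNA-binding dye, 600 HepG2 cells/well, 5 h preincubation then compound in DMSO; same plates read at 0–40 h, 37 C.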

[4] = qHTS RealTime-Glo MT Cell Viability Assay in HepG2 cells - 32 hour (AID 1224877); also: nearly all actives have a fitted effect of over 55% in size; also: potency is read from the fitted curve at half-maximal effect
In short: (§3)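 Viability was tracked continuously by NanoLuc luminescence from prosubstrate reduced by living HepG2 cells, at successive time points over 40 h of compound exposure. Cells with reagent were preincubated 5 h at 37 °C before compound addition.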

[5] = qHTS RealTime-Glo MT Cell Viability Assay in HEK293 cells - 0 hour (AID 1224880); also: top concentration of the series differs between compounds; nearly all actives have a fitted effect of over 45% in size
In short: as §1

[6] = A CellTox Green Cytotoxicity Assay to monitor cytotoxicity in HepG2 cells - 0 hour (AID 1224882); also: nearly all actives have a fitted effect of over 35% in size
In short: as §2

[7] = qHTS RealTime-Glo MT Cell Viability Assay in HEK293 cells - 24 hour (AID 1224886); also: nearly all actives have a fitted effect of over 50% in size; also: potency is read from the fitted curve at half-maximal effect
In short: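 Viability tracked continuously by luminescence as live cells reduce a prosubstrate for NanoLuc; HEK293 cells preincubated 5 h, compound-treated at 37 C, and read at 0, 8, 16, 24, 32 and 40 h.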

[8] = qHTS RealTime-Glo MT Cell Viability Assay in HEK293 cells - 8 hour (AID 1224887); also: nearly all actives have a fitted effect of over 50% in size; also: potency is read from the fitted curve at half-maximal effect
In short: as §1

[9] = qHTS assay to identify small molecule antagonists of the estrogen receptor alpha (ER-alpha) signaling pathway using the BG1 cell line in the presence of 0.1 nM 17-beta-estradiol - cell viability counter screen (AID 1259241); also: nearly all actives have a fitted effect of over 40% in size; also: potency is read from the fitted curve at half-maximal effect
In short: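 Cells were plated and left 24 hr, compounds in DMSO were pinned in, 17beta-estradiol was added to 0.1 nM final, and after 22 hr CellTiter-Fluor reagent was added for 30 min before fluorescence was read.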

[10] = qHTS assay to identify small molecule antagonists of the androgen receptor (AR) signaling pathway using the MDA cell line in the presence of 0.5 nM R1881 - cell viability counter screen (AID 1259242); also: nearly all actives have a fitted effect of over 45% in size; also: potency is read from the fitted curve at half-maximal effect
In short: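 Human breast carcinoma MDA-kb2 cells, cultured without CO2, receive compounds alongside 0.5 nM (final) R1881 agonist. After 16 hr at 37C, viability is taken as live-cell protease signal.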

[11] = A CellTox Green Cytotoxicity Assay to monitor cytotoxicity in HepG2 cells - 24 hour (AID 1224878); also: nearly all actives have a fitted effect of over 45% in size; also: potency is read from the fitted curve at half-maximal effect
In short: as §2

[12] = A CellTox Green Cytotoxicity Assay to monitor cytotoxicity in HepG2 cells - 40 hour (AID 1224879); also: nearly all actives have a fitted effect of over 40% in size; also: potency is read from the fitted curve at half-maximal effect
In short: as §2

[13] = A CellTox Green Cytotoxicity Assay to monitor cytotoxicity in HEK293 cells - 32 hour (AID 1224881); also: nearly all actives have a fitted effect of over 40% in size; also: potency is read from the fitted curve at half-maximal effect
In short: (§4)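 Homogeneous no-lysis format: HEK293 cell suspension mixed with CellTox Green reagent, seeded, incubated 5 h at 37 C/5% CO2, then dosed by pintool with compound in DMSO.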

[14] = A CellTox Green Cytotoxicity Assay to monitor cytotoxicity in HepG2 cells - 32 hour (AID 1224883); also: nearly all actives have a fitted effect of over 50% in size; also: potency is read from the fitted curve at half-maximal effect
In short: as §2

[15] = A CellTox Green Cytotoxicity Assay to monitor cytotoxicity in HEK293 cells - 8 hour (AID 1224884); also: nearly all actives have a fitted effect of over 35% in size
In short: as §4

[16] = qHTS RealTime-Glo MT Cell Viability Assay in HepG2 cells - 16 hour (AID 1224885); also: nearly all actives have a fitted effect of over 50% in size; also: potency is read from the fitted curve at half-maximal effect
In short: as §3

[17] = A CellTox Green Cytotoxicity Assay to monitor cytotoxicity in HEK293 cells - 16 hour (AID 1224888); also: nearly all actives have a fitted effect of over 35% in size
In short: as §4

[18] = A CellTox Green Cytotoxicity Assay to monitor cytotoxicity in HepG2 cells - 8 hour (AID 1224890); also: nearly all actives have a fitted effect of over 45% in size
In short: as §2

[19] = A CellTox Green Cytotoxicity Assay to monitor cytotoxicity in HEK293 cells - 24 hour (AID 1224875)
In short: as §4

[20] = qHTS RealTime-Glo MT Cell Viability Assay in HepG2 cells - 0 hour (AID 1224889); also: nearly all actives have a fitted effect of over 50% in size
In short: as §3
% is scaled to controls: 0 for no effect and ±100 for the full control effect.

Sc1nc2ccccc2s1
inactive: Potency [1] | max response [2] 15.8% | Potency [3] | Potency [4] | Potency [5] | Potency [6] | Potency [7] | Potency [8] | Potency [9] | Potency [10]

O=C(O)c1cc(O)c2ccccc2c1O
active: Potency [1] 17.4 µM | Potency [2] 38.9 µM | Potency [3] 43.6 µM | Potency [4] 21.9 µM | Potency [11] 43.6 µM | Potency [12] 24.5 µM | Potency [13] 21.9 µM | Potency [14] 24.5 µM | Potency [16] 19.5 µM | Potency [7] 43.6 µM | Potency [8] 17.4 µM | Potency [9] 34.4 µM | Potency [10] 54.5 µM
inactive: Potency [6] | Potency [15] | Potency [17] | Potency [18]

CCCCCc1ccc(Cl)cc1
inactive: Potency [1] | Potency [19] | Potency [3] | Potency [4] | Potency [11] | Potency [12] | Potency [5] | Potency [13] | Potency [6] | Potency [14] | Potency [15] | Potency [16] | Potency [8] | Potency [17] | Potency [20] | Potency [18] | Potency [9] | Potency [10]

Oc1c(I)cc(Cl)c2cccnc12
active: Potency [2] 24.5 µM | Potency [12] 34.6 µM and 5.35 µM
34.6 µM (active) and inactive: Potency [7]
10.9 µM (active) and inactive: Potency [13]
inactive: Potency [1] | Potency [19] | Potency [3] | Potency [11] | Potency [5] | Potency [6] | Potency [14] | Potency [15] | Potency [8] | Potency [17] | Potency [20] | Potency [18] | Potency [9]

COc1ccc(NC(=O)CC(C)=O)cc1
inactive: Potency [1] | max response [2] 8.59% | Potency [3] | Potency [4] | Potency [11] | Potency [12] | Potency [5] | Potency [6] | Potency [14] | Potency [16] | Potency [7] | Potency [8] | Potency [20] | Potency [18] | Potency [9] | Potency [10]

COCCOc1cc2cc(C(=O)NC3CCN(C(C)C)CC3)n(CC(=O)Nc3ccc(Cl)cn3)c2cn1
inactive: Potency [1] | max response [2] -25.3% | Potency [19] | Potency [3] | Potency [5] | Potency [13] | Potency [6] | Potency [14] | Potency [15] | Potency [17] | Potency [20] | Potency [18] | Potency [9] | Potency [10]

O=C(O)c1cc(N=Nc2ccc([N+](=O)[O-])cc2)ccc1O
inactive: Potency [1] | Potency [19] | Potency [3] | Potency [4] | Potency [11] | Potency [12] | Potency [13] | Potency [6] | Potency [14] | Potency [16] | Potency [7] | Potency [8] | Potency [17] | Potency [18]

CCCCCCOC(=O)C(C)CC (stereo not given)
inactive: Potency [1] | Potency [19] | Potency [3] | Potency [11] | Potency [12] | Potency [5] | Potency [13] | Potency [6] | Potency [14] | Potency [15] | Potency [16] | Potency [8] | Potency [17] | Potency [18] | Potency [9] | Potency [10]

O=c1oc2cc(O)ccc2c2oc3cc(O)ccc3c12
inactive: Potency [1] | Potency [19] | Potency [3] | Potency [4] | Potency [11] | Potency [5] | Potency [13] | Potency [6] | Potency [14] | Potency [15] | Potency [16] | Potency [17] | Potency [20] | Potency [18] | Potency [9] | Potency [10]
active: Potency [7] 21 µM | Potency [8] 16.7 µM

C=CC(C)(CCC=C(C)C)OC=O (stereo not given)
inactive: Potency [1] | Potency [19] | Potency [3] | Potency [4] | Potency [11] | Potency [12] | Potency [5] | Potency [13] | Potency [6] | Potency [14] | Potency [7] | Potency [8] | Potency [17] | Potency [18] | Potency [9] | Potency [10]

c1ccc(C(O[C@@H]2CCCN(CCc3ccc4c(c3)OCO4)C2)c2ccccc2)cc1
inactive: Potency [1] | Potency [19] | Potency [3] | Potency [11] | Potency [5] | Potency [13] | Potency [6] | Potency [15] | Potency [16] | Potency [17] | Potency [20] | Potency [18] | Potency [9] | Potency [10]
